PubChem BioAssay AID1159580 (chemical genetic matrix, 2015)
Several values for one entry are separate records, joined by “and”; a condition that tells them apart may be missing. Identical values can stand only once. About 2,000 (36%) of roughly 5,500 compounds were called active. Inconclusive results (about 18%) are left out. Cut-off read from the data, not from the text of the source: active = normalized growth mostly below about 0.91 (no sharp cut-off); inconclusive = no clear call, values can overlap the other calls; inactive = mostly above about 0.92. The list shows a part of the results.

Assay: chemical genetic growth profiling, strain panel (AID 1159580);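 note: tested at 20 µM; growth read once vehicle control cultures reached saturation at 30 °C; 1 = growth at the plate median or of vehicle wells; lower values mean less growth of the strain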
Details: S. cerevisiae deletion strains, growth OD

Measured: normalized growth

COc1cc([C@@H]2c3cc4c(cc3[C@H](O)[C@H]3COC(=O)[C@@H]23)OCO4)cc(OC)c1OC
inactive: locus YAL021C, strain ccr4, hits give low values 1 | locus YAL026C, strain drs2, hits give low values 1.03 | locus YAL030W, strain snc1, hits give low values 1.02 | locus YBL061C, strain skt5, hits give low values 1 | locus YBR009C, strain hhf1, hits give low values 1 | locus YBR021W, strain FUR4, hits give low values 1.04 | locus YBR023C, strain chs3, hits give low values 1.02 | locus YBR171W, strain sec66, hits give low values 1.02 | locus YBR229C, strain ROT2, hits give low values 1 | locus YBR231C, strain swc5, hits give low values 1.02 | locus YBR279W, strain paf1, hits give low values 1.02 | locus YCL011C, strain gbp2, hits give low values 1.02 | locus YCL016C, strain dcc1, hits give low values 1.01 | locus YCL029C, strain bik1, hits give low values 0.983 | locus YCL069W, strain vba3, hits give low values 1.02 | locus YCR088W, strain abp1, hits give low values 1.02 | locus YDL005C, strain med2, hits give low values 1.02 | locus YDL035C, strain GPR1, hits give low values 0.991 | locus YDL040C, strain nat1, hits give low values 1.02 | locus YDL074C, strain BRE1, hits give low values 0.949 | locus YDL101C, strain DUN1, hits give low values 1.01 | locus YDL134C, strain PPH21, hits give low values 1.03 | locus YDL185W, strain tfp1, hits give low values 0.945 | locus YDL192W, strain arf1, hits give low values 1.01 | locus YDR001C, strain nth1, hits give low values 1.02 | locus YDR069C, strain doa4, hits give low values 1.03 | locus YDR101C, strain arx1, hits give low values 0.98 | locus YDR137W, strain rgp1, hits give low values 1.05 | locus YDR159W, strain sac3, hits give low values 1.03 | locus YDR162C, strain NBP2, hits give low values 1.01 | locus YDR195W, strain ref2 1.04 | locus YDR297W, strain sur2, hits give low values 1.03 | locus YDR318W, strain mcm21, hits give low values 0.999 | locus YDR334W, strain swr1, hits give low values 1.02 | locus YDR335W, strain msn5, hits give low values 1.02 | locus YDR388W, hits give low values 0.988 | locus YDR392W, strain spt3, hits give low values 0.989 | locus YDR502C, strain sam2, hits give low values 0.989 | locus YEL003W, strain gim4, hits give low values 1.02 | locus YEL037C, strain rad23, hits give low values 1.01 | locus YEL061C, strain CIN8 (second series), hits give low values 1.02 | locus YEL061C, strain CIN8, hits give low values 1.01 | locus YER015W, strain faa2, hits give low values 1.02 | locus YER016W, strain bim1, hits give low values 1.02 | locus YER110C, hits give low values 0.98 | locus YER111C, strain swi4, hits give low values 1.01 | locus YER155C, strain BEM2 (second series), hits give low values 1.02 | locus YER155C, strain BEM2, hits give low values 0.986 | locus YER167W, strain BCK2, hits give low values 1 | locus YFR010W, strain ubp6, hits give low values 1.02 | locus YGL078C, strain dbp3, hits give low values 0.972 | locus YGL086W, strain mad1, hits give low values 0.983 | locus YGL167C, strain pmr1, hits give low values 1.02 | locus YGL173C, strain kem1, hits give low values 1.02 | locus YGL227W, strain vid30, hits give low values 1.03 | locus YGL240W, strain doc1, hits give low values 1.03 | locus YGL248W, strain PDE1, hits give low values 1.03 | locus YGL253W, strain hxk2, hits give low values 1.02 | locus YGR135W, strain pre9, hits give low values 1.02 | locus YGR229C, strain SMI1, hits give low values 1.02 | locus YGR252W, strain gcn5, hits give low values 1.17 | locus YHR013C, strain ard1, hits give low values 1.03 | locus YHR027C, strain rpn1, hits give low values 1.02 | locus YHR030C, strain SLT2, hits give low values 0.987 and 0.98 | locus YHR079C, strain IRE1 (second series), hits give low values 0.983 | locus YHR079C, strain IRE1, hits give low values 0.983 | locus YHR094C, strain hxt1, hits give low values 0.999 | locus YHR129C, strain ARP1, hits give low values 1.01 | locus YHR142W, strain chs7, hits give low values 1.03 | locus YHR200W, strain rpn10, hits give low values 0.976 | locus YIL066C, strain RNR3, hits give low values 1.01 | locus YIL073C, strain SPO22, hits give low values 0.961 | locus YIL125W, strain kgd1, hits give low values 0.994 | locus YIR030C, strain dcg1, hits give low values 0.995 | locus YJL092W, strain hpr5, hits give low values 1.02 | locus YJL095W, strain BCK1 (second series), hits give low values 1.02 | locus YJL095W, strain BCK1, hits give low values 1.05 and 0.988 | locus YJL115W, strain asf1, hits give low values 1.04 | locus YJL129C, strain trk1, hits give low values 1.04 | locus YJL134W, strain LCB3, hits give low values 0.986 | locus YJL154C, strain vps35, hits give low values 1.01 | locus YJL164C, strain tpk1, hits give low values 1 | locus YJL166W, strain qcr8, hits give low values 1.03 | locus YJL168C, strain set2, hits give low values 0.989 | locus YJL187C, strain SWE1 (second series), hits give low values 1.01 | locus YJR043C, strain POL32, hits give low values 1.01 | locus YJR066W, strain TOR1, hits give low values 0.917
